In PubChem BioAssay (NCI):
The panel holds about 79,000 compounds, 15% with a hit somewhere; the sample as a whole holds those more often. Activity calls are given as the source filed them. Cut-off read from the data, not from the text of the source: active = growth inhibition above about 70%; inactive = the rest. Where a SMILES comes first, the peptide text is derived from it. [ ]: non-standard residue; d: D form. The star is where a group is joined. ξ: configuration not given here. Cbz = O=C(OCc1ccccc1)*; ξNva = CCCC(N)C(=O)O

How the values were obtained:
[1] = NCI Yeast Anticancer Drug Screen. Data for the rad50 strain (AID 155);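 note: 0% = growth of vehicle-only cultures of the same strain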; details: S. cerevisiae rad50 strain growth inhibition; at 50.0 µM; stronger effect = higher value
Outline: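 Growth of the mutant yeast was measured after compound exposure and referenced to vehicle-treated cultures.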

[2] = NCI Yeast Anticancer Drug Screen. Data for the mec2-1 strain (AID 157); details: S. cerevisiae mec2-1 strain, at 50.0 µM, stronger effect = higher value
Outline: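 Mutant yeast (mec2-1) grown with compound; growth inhibition relative to vehicle control reported.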

[3] = NCI Yeast Anticancer Drug Screen. Data for the sgs1 mgt1 strain (AID 161);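 note: 0% = growth of cultures given vehicle only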; details: S. cerevisiae sgs1 mgt1 strain, at 50.0 µM, stronger effect = higher value
Outline: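 Yeast cells carrying a defined DNA-repair defect were exposed to test compounds. Growth inhibition was measured relative to vehicle-treated controls.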

[4] = NCI Yeast Anticancer Drug Screen. Data for the cln2 rad14 strain (AID 165);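 note: 0% = growth equal to vehicle treated cultures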; details: S. cerevisiae cln2 rad14 strain, at 50.0 µM, stronger effect = higher value
Outline: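 Readout is yeast growth inhibition versus vehicle-treated controls, using a strain with cln2 and rad14 alterations exposed to compound.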

[5] = NCI Yeast Anticancer Drug Screen. Data for the bub3 strain (AID 167); details: S. cerevisiae bub3 mutant strain, at 50.0 µM, stronger effect = higher value
Outline: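 Whole-cell yeast assay. The mutant strain was incubated with compounds, and growth inhibition was determined by comparison with vehicle-treated cells.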

[6] = NCI Yeast Anticancer Drug Screen. Data for the mlh1 rad18 strain (AID 175); details: S. cerevisiae mlh1 rad18 strain growth inhibition; at 50.0 µM; stronger effect = higher value
Outline: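 Genetically defined yeast (DNA repair-deficient) exposed to compounds; growth inhibition determined relative to vehicle.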

Measured: growth inhibition

O=S(=O)(O)CNc1ccc(Cl)cc1
inactive: [1] 15.8% | [2] -12.7% | [3] 4.05% | [4] -29.7% | [5] -23.1% | [6] 4.05%

N#CCOc1ccc(/C=C/C(=O)c2ccc(Cl)cc2)cc1
inactive: [1] -39.5% | [2] -53.6% | [3] -23.1% | [4] -23.1% | [5] 20.4% | [6] -21.2%

COc1cc(NS(=O)(=O)c2ccccc2)ccc1C
inactive: [1] 27.6% | [2] -20.3% | [3] 14.7% | [4] 12.3% | [5] 22.4% | [6] 24.9%

CCc1c([N+](=O)[O-])cc(C(C)(C)C)c(OC)c1[N+](=O)[O-]
inactive: [1] -9.05% | [2] -9.75% | [3] 0.6% | [4] -17.6% | [5] 20.2% | [6] -31.6%

COc1cc(Cl)ccc1NC(=O)Oc1ccc(-c2ccccc2)cc1Cl
active: [2] 99.5% | [3] 99.5% | [4] 99% | [5] 99.2% | [6] 99.4%
inactive: [1] 65.8%

CCCC(C)NC(=O)c1ccc(OCC)cc1 (stereo unspecified)
inactive: [1] -12.6% | [2] -3% | [3] -4.95% | [4] -44% | [5] -12.3% | [6] -3.85%

Cc1cc(/C=C\[N+](=O)[O-])c(C)c2c1oc1ccccc12
inactive: [1] -10.8% | [2] -2.55% | [3] 2.1% | [4] 4.75% | [5] 2.4% | [6] -7.05%

O=C(NCSC1=NCCS1)NCSC1=NCCS1
inactive: [1] -7.05% | [2] -20.4% | [3] 6.85% | [4] 16.5% | [5] 2.85% | [6] -14.8%

CCCCCCCCCCCCCCCc1c(NC(C)(CC(C)(C)O)[P+](=O)O)c(=O)n(C)n1C (stereo unspecified)
inactive: [1] -52.2% | [2] -31.1% | [3] -30.9% | [4] -25.2% | [5] -33.8% | [6] -33.4%

CC(C)CCC(C)C1CCC2C3CC/C(=N/Nc4ccc([N+](=O)[O-])cc4[N+](=O)[O-])C(C)(CCC(=O)O)C3CCC12C (stereo unspecified)
inactive: [1] -45.8% | [2] -12.2% | [3] -24.9% | [4] -24.2% | [5] -0.1% | [6] -3.4%

C[C@]12CC[C@@H]3c4ccc(O)cc4CC[C@H]3[C@@H]1CC[C@@H]2OP(=O)(O)O
inactive: [1] -0.15% | [2] -9.95% | [3] -37.1% | [4] -27.4% | [5] -6.45% | [6] -16.6%

Cn1cc(C(C)(c2ccccc2)c2cn(C)c3ccccc23)c2ccccc21
inactive: [1] -13.8% | [2] -6% | [3] -4.25% | [4] -24.2% | [5] -5.6% | [6] -11%

CCC(C)C(C)/C(C)=N/Nc1ccc([N+](=O)[O-])cc1[N+](=O)[O-] (stereo unspecified)
inactive: [1] 13.7% | [2] -10% | [3] 0.25% | [4] -34.9% | [5] 6.6% | [6] -26.4%

CCN(CC)c1ncnc2c1cnn2C
inactive: [1] -14.8% | [2] -14.4% | [3] 8.75% | [4] 11% | [5] -15.9% | [6] -28%

CCOC(=O)COC(=O)CCc1ccccc1
inactive: [1] 0.3% | [2] -39.6% | [3] -5% | [4] -36.8% | [5] -12.9% | [6] 0.45%

O=c1c2ccccc2[nH]c2ccc(Br)cc12
inactive: [1] 8.25% | [2] 2.2% | [3] 3.8% | [4] -6.1% | [5] 2.95% | [6] 17.8%

Nc1ccc(Nc2cc(=O)[nH]c(=O)[nH]2)cc1Cl
inactive: [1] 5.8% | [2] 6.6% | [3] 14.1% | [4] 6.2% | [5] -3.2% | [6] -20.8%

CN(C)CCSc1nc2ccccc2o1
inactive: [1] 12.2% | [2] 20.8% | [3] 27.7% | [4] 21.1% | [5] 16.9% | [6] 32.9%

CSc1cnn(-c2ccccc2)[n+]1[O-]
inactive: [1] 3.8% | [2] -1.3% | [3] -7.15% | [4] -42.5% | [5] -1.75% | [6] -0.85%

CCOC(=O)C1C(c2cc(OC)c(OC)c(OC)c2)c2cc3c(cc2OC1(C)N1CCCC1)OCO3 (stereo unspecified)
inactive: [1] 7.15% | [2] -0.45% | [3] -12.3% | [4] 20.5% | [5] 1.55% | [6] 22.1%

CCCCCCCCCCCCCCCCOCC(O)CO (stereo unspecified)
inactive: [1] -8.55% | [2] -29.2% | [3] 1.25% | [4] -5.65% | [5] -17.1% | [6] -56.9%

O=C1c2cc3c(cc2C(=O)c2[nH]ncc21)OCO3
inactive: [1] 60.5% | [2] 30.4% | [3] 16.7% | [4] -20.2% | [5] 19.1% | [6] 17.2%

CN(C)c1ccc(/C=C2\CCc3ccccc3C2=O)cc1Br
inactive: [1] 5.6% | [2] -12.1% | [3] -13.9% | [4] -9.05% | [5] 3.95% | [6] -26.6%

O=C(NNC(=S)Nc1ccccc1)C12CC3CC(CC(C3)C1)C2
inactive: [1] -12% | [2] 31.4% | [3] 29.8% | [4] 14.7% | [5] 35.5% | [6] 1.3%

COc1ccc(NC(=O)C(=O)Cc2nc3ccc(C(=O)c4ccccc4)cc3[nH]c2=O)c([N+](=O)[O-])c1
inactive: [1] 36% | [2] 2.65% | [3] 12.7% | [4] 19.1% | [5] 11.8% | [6] 22.6%

O=C(O)CC1CC(=O)c2cccn21 (stereo unspecified)
inactive: [1] -4.35% | [2] 4.85% | [3] -8.15% | [4] 3.6% | [5] 0.8% | [6] -34%

FC(F)(F)c1cc(Br)c2ccc3ncccc3c2n1
inactive: [1] 6.5% | [2] 8.3% | [3] -1.05% | [4] -5.2% | [5] 6.8% | [6] 3.1%

Cc1ccc2c(c1)C(=O)C1(C2)Cc2ccc(C)cc2C1=O
inactive: [1] -53% | [2] -45.9% | [3] 4.05% | [4] -3.45% | [5] 5.45% | [6] -24.9%

N#C/C(=C/C=C/c1ccccc1)c1ccc([N+](=O)[O-])cc1
inactive: [1] 22% | [2] 23.4% | [3] 24.8% | [4] -8.2% | [5] 36.5% | [6] 18.9%

NC(N)=NS(=O)(=O)c1ccc(N)cc1
inactive: [1] 45% | [2] 23.9% | [3] 26.4% | [4] 14.3% | [5] 13.3% | [6] 13%

CCOC(=O)CNC(=O)C(Cc1ccccc1)NC(=O)c1ccccc1[N+](=O)[O-] (stereo unspecified)
inactive: [1] 22.8% | [2] 14.3% | [3] 16% | [4] 15.8% | [5] -1.25% | [6] 15.8%

O=C(O)C1C2C=CC(O2)C1C(=O)NCc1ccncc1 (stereo unspecified)
inactive: [1] -10% | [2] 14.7% | [3] -7.8% | [4] -30.1% | [5] -32.5% | [6] 3.35%

N#CCCN(c1ccc(C=O)cc1)S(=O)(=O)c1ccccc1
inactive: [1] -0.1% | [2] -13% | [3] -1.75% | [4] 5.75% | [5] -13.4% | [6] -15.7%

N#Cc1ccc(C=NC23CC4CC(CC(C4)C2)C3)cc1
inactive: [1] -12% | [2] -10% | [3] -6.7% | [4] 2.4% | [5] -2% | [6] -4.1%

CN(C=O)c1c(F)cc(C(=O)O)cc1F
inactive: [1] 3.05% | [2] 4.1% | [3] -3.3% | [4] 4.1% | [5] -6.65% | [6] 8.15%

CCOC(=O)C(C)F (stereo unspecified)
inactive: [1] 6.1% | [2] -26.1% | [3] 1.55% | [4] -1.15% | [5] -8.45% | [6] 3.75%

CCCC(NC(=O)OCc1ccccc1)C(=O)NCC(=O)O (stereo unspecified) (Cbz-[ξNva]-Gly-OH)
inactive: [1] 24.6% | [2] 7.2% | [3] 6.05% | [4] 23.4% | [5] 8.7% | [6] 8.55%

O=CNC(Cc1ccccc1)c1ccc(OCc2ccccc2)cc1 (stereo unspecified)
inactive: [1] 0.75% | [2] 5% | [3] 1.55% | [4] 31.1% | [5] 31.6% | [6] 16.9%

Cc1ccc(P(=S)(c2ccc(C)c3ccccc23)c2ccc(C)c3ccccc23)c2ccccc12
inactive: [1] -8.1% | [2] -6.3% | [3] -3.4% | [4] -8.7% | [5] 0.1% | [6] -4.9%

O=C1NC(N2CCCCC2)=N/C1=C\c1ccc(Cl)cc1
inactive: [1] -7.5% | [2] -7% | [3] 2.4% | [4] 7.55% | [5] -12.3% | [6] -38.5%

COc1ccccc1N=Nc1c(C)nc(N)nc1-c1ccccc1
inactive: [1] 23.1% | [2] 10.4% | [3] 25.9% | [4] 7.9% | [5] 4.6% | [6] 23.6%
